# aSyn UTR act: Activators working through SNCA 5'UTR binding (MLPCN) | 300,000 compounds, 7.1% hits | alpha-synuclein 5'UTR reporter, activators screen | activity score, % (tested at 7.5 µM), hits read low; in the data active = activity score below about -60%
# Starred values were filed as active, the others as inactive. Not all results are given here.
SMILES,aSyn UTR act
Cc1nn(-c2ccccc2)c2sc(C(=O)N(CC(=O)NC3CCCC3)Cc3ccco3)cc12,-66.6*
Cc1ccc(NC(=O)c2ccc(CSc3nnc(C)s3)cc2)c(C)c1,-68.2*
O=C(Nc1ccc(N2CCOCC2)cc1)c1cc2ccccc2o1,-109.9*
COc1ccc2nc(-c3ccccc3)[nH]c2c1,-70.7*
CCC(C)c1ccc(NC(=O)C2CC3CCC2C3)cc1 (stereo unspecified),-99.3*
O=C(Nc1ccccc1)c1cnc[nH]1,-67.6*
O=C(O)c1ccc(N/N=C/c2ccc(C(F)(F)F)cc2)cc1,60.8
Cc1ccc(/C=C2/CCc3c([nH]c4ccccc34)C2=O)cc1,-180.1*
CC(O)CNc1nc2sc3c(c2c(=O)n1Cc1ccco1)CCCCC3 (stereo unspecified),-102.6*
COc1ccc(OCc2cc(C(=O)N3CCSCC3)no2)c(Cl)c1,-107.5*
CCSc1nnc(Nc2ccc(C)cc2)s1,-160.6*
Cc1cccc(NC(=O)NCc2ccc3c(c2)OCO3)c1,-67.0*
Cc1cccc(C(=O)CC(=O)c2cc(Cl)ccc2O)c1,64.0
COc1ccccc1C(=O)NNC(=S)NC(=O)c1cccs1,73.2
Cc1ccc(O)c(C(=O)c2cnn(-c3ccccc3)c2)c1,-67.7*
Cc1ccccc1C(=O)NNC(=O)c1ccc(Br)cc1,-96.1*
CC(C)N1CC(O)=C(c2nc3ccccc3c(=O)[nH]2)C1=N,-75.0*
CCOc1ccc(NC(=O)n2ncc3c(C)cccc32)cc1,-178.7*
O=c1c2ccccc2oc2cc(-c3ccc4[nH]ccc4c3)ccc12,-97.3*
C=CCSc1ncnc2c1oc1nc3c(cc12)COC(C)(C)C3,-140.7*
CC1(C)NC(=O)N(CCCOc2ccc3c(c2)CCC3)C1=O,-76.7*
O=[N+]([O-])c1ccc(Cc2nnc(-c3ccc(F)cc3)o2)cc1,-86.4*
COc1ccccc1C(=O)Nc1nnc(-c2ccco2)s1,-167.9*
O=C(Nc1ccc2c(c1)OCCO2)c1c(F)cccc1F,-122.3*
Cc1cc(C)cc(NC(=O)/C(C#N)=C/c2cn(CC(=O)NCc3ccco3)c3ccccc23)c1,110.5
SMILES,aSyn UTR act
COc1ccc2cc(-c3ccn[nH]3)ccc2c1,-123.7*
O=C(Nc1nc(-c2nc3ccccc3s2)cs1)C1COc2ccccc2O1 (stereo unspecified),-135.6*
CCC(C)c1ccc(NC(=O)C2CC2)cc1 (stereo unspecified),-73.3*
O=C(N/N=C1\CCc2ccccc21)c1ccc(O)cc1,-75.0*
Cc1cc(NC(=O)c2cccc(Cl)c2)n[nH]1,-70.8*
O=C(Nc1ccccc1N1CCOCC1)c1ccc2ccccc2n1,-118.2*
O=C(CCCc1ccccc1)Nc1ccccn1,-110.9*
O=C(N=c1nc2ccccn2s1)c1ccccc1,-180.2*
CN1C(=O)/C(=C\c2ccc(N(C)C)cc2)OC1=S,-67.5*
CN1C2CCC1/C(=C\c1ccc(F)cc1)C(=O)/C2=C/c1ccc(F)cc1,-134.1*
CSc1ccccc1OCc1cc(C(=O)N(C)Cc2cnccn2)no1,-96.9*
Cc1ccc2cc(C#N)c(NCc3ccco3)nc2c1,-67.2*
CCOC(=O)c1[nH]c(C)c(C(=O)N2CCc3ccccc32)c1C,89.7
Cc1ccc(C(=O)Cn2nnc3ccccc32)cc1C,-90.4*
Cc1ccccc1C(=O)N/N=C/c1cccc2ccccc12,-71.9*
COc1ccccc1/C=C/C(=O)Nc1cccnc1,-75.8*
O=C(NC12CC3CC(CC(C3)C1)C2)c1ccc(-c2ccc(Br)cc2)o1,-245.9*
O=C1OC(c2ccc3c(c2)OCO3)N(C(=O)c2ccc(Cl)c(Cl)c2)c2ccccc21 (stereo unspecified),-90.6*
Nc1ccccc1C#Cc1ccc([N+](=O)[O-])cc1,-261.6*
CCOc1ccc(NC(=O)c2ccco2)c([N+](=O)[O-])c1,-130.7*
OCC1(Cc2ccccc2)CCN(Cc2cnc(-c3ccc(Cl)cc3)nc2)CC1,-73.9*
CCCOc1cccc(-c2cc(-c3n[nH]c(=S)n3CC)c3ccccc3n2)c1,-71.6*
COc1ccc(NC(=O)c2ccccc2O)c(OC)c1,-204.8*
CC1(C)CC(=O)c2sc(NC(=O)C(C)(C)C)nc2C1,-184.0*
CCN(CC)C(=O)Oc1ccc2c(c1)O/C(=C\c1ccco1)C2=O,-116.3*
SMILES,aSyn UTR act
COc1ccc(-n2ncc(Cl)c(Cl)c2=O)cc1,-154.5*
S=c1nc(-c2ccccc2)oc2c1CCCC2,-144.4*
Cc1ccc(N/C=C/C(=O)c2ccc(C)cc2)cc1,-241.1*
Cc1ccc(N2CCN(C(=O)c3cc(C(=O)c4ccccc4C)c[nH]3)CC2)c(C)c1,58.4
O=C(NCc1ccc(Cl)cc1)c1cnn2ccccc12,-141.5*
CC(C)(C)c1csc(CS(=O)(=O)c2ccccn2)n1,-62.8*
COc1cc(/C=N/NC(=O)c2ccncc2)ccc1OCC(=O)Nc1cccc([N+](=O)[O-])c1,-111.4*
COC(=O)c1ccc(C(=O)OC)c(NC(=O)Nc2ccc3c(c2)OCO3)c1,-123.6*
COc1ccccc1CC(=O)NCc1csc(-c2cccs2)n1,-117.4*
O=C(Nc1ccc(N2CCN(Cc3ccccc3)CC2)cc1)c1ccco1,-86.0*
COC(=O)c1sccc1NC(=O)c1ccc(C(C)C)cc1,-86.5*
O=C(c1ccc2ccccc2c1)N1CCc2ccccc21,-100.1*
CN(c1ccccc1)c1nc(N)c([N+](=O)[O-])c(N2CCCC2)n1,-97.0*
Cn1c(=O)c(C(=O)Nc2ccccc2S(N)(=O)=O)c(O)c2ccccc21,-63.6*
Cc1cc(NC(=O)CCC2CCCC2)no1,-65.2*
COCc1cc(C)nc(SCC(=O)Nc2ccc3c(c2)OCCO3)c1C#N,-85.6*
CC(=O)Nc1cccc(C(=O)/C=C/c2ccc(N(C)C)cc2)c1,-71.3*
CCCCCOc1ccc(CN2CCOCC2)cc1Cl,-154.2*
CCOCC(=O)Nc1nc2ccc(C)cc2s1,-85.1*
Fc1ccc(CNc2ncnc3c2cnn3-c2ccccc2)cc1,-70.9*
O=C(Nc1ncc([N+](=O)[O-])s1)c1ccccc1Br,-126.3*
CN(C)c1ccc(CC(=O)c2nc3ccccc3s2)cc1,-124.8*
CCCOc1ccc(/C=C/C(=O)N2CCOCC2)cc1,-68.2*
FC(F)(F)c1cccc(-c2nc(-c3ccncc3)no2)c1,-191.0*
C/C(=N\NC(=S)Nc1ccc(F)cc1)c1ccc2c(c1)OCCO2,-80.3*
SMILES,aSyn UTR act
O=C(c1ccccc1)[C@H]1[C@H](c2ccccc2)[C@@]2(N=C(c3ccccc3)OC2=O)C2c3ccccc3C=NN21 (stereo partly specified),-110.4*
Cc1cccc(NC(=S)NNC(=O)c2csc(C)c2)c1,-76.7*
COc1ccc(/C=C/C2=NC(=C\N(C)C)/C(=O)O2)cc1,-151.2*
O=C(Nc1nccs1)c1ccccn1,-123.4*
CCCc1ccc(C(=O)NNc2ccccc2F)cc1,-110.2*
Cc1ccc2oc(C(=O)N(C)Cc3ccon3)c(C)c2c1,-153.0*
CCCc1nc2oc3c(NCCCN(C)C)ncnc3c2c2c1CCCC2,107.7
COCC1CCCN(C(=O)c2cc(COc3cncc(Cl)c3)on2)C1 (stereo unspecified),-136.7*
O=C(NCc1ccccn1)c1ccc(Cn2c(=S)[nH]c3ccc(Br)cc3c2=O)cc1,40.4
COCC(=O)Nc1nnc(-c2cccs2)s1,-69.7*
CCCCc1ccc(NC(=O)C2CCCC2)cc1,-68.6*
Cc1ccc(NC2=C(Cl)C(=O)N(C3CCCCC3)C2=O)cc1,-123.5*

# Screening results deposited in PubChem BioAssay by Broad Institute.
